# Test results from the supplement of paper PMC8728848.
# Many of the other results were omitted from the sample, so the strongest signals are more common in it than they were.
# Experiments:
# Test in all cases: glycan array binding signal (z-score within array); higher = stronger binding
# Settings in all cases: glycan notation: IUPAC condensed, linker removed
# [1] = tested on: Neu5Ac(a2-3)Gal(b1-4)[Fuc(a1-3)]GlcNAc(b1-3)Gal(b1-4)[Fuc(a1-3)]GlcNAc(b1-3)Gal(b1-4)Glc
# Method in brief: (§1)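 Glycan array data came from 3228 arrays in the Consortium for Functional Glycomics database, and only arrays with an available protein sequence were kept. Glycan names were put into IUPAC-condensed notation, and columns mapping to the same glycan were averaged. The binding signal is a within-array Z-score, averaged across arrays of one protein sequence run at different concentrations or buffers and across linkers. A negative Z-score can be read as non-binding.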
# [2] = tested on: Neu5Ac(a2-3)Gal(b1-4)[Fuc(a1-3)]GlcNAc6S(b1-3)Gal(b1-4)Glc
# Method in brief: as §1
# [3] = tested on: Neu5Ac(a2-3)Gal(b1-4)[Fuc(a1-3)]GlcNAc(b1-6)[Gal(b1-3)]GalNAc
# Method in brief: as §1
# [4] = tested on: Neu5Ac(a2-3)Gal(b1-4)GlcNAc(b1-3)Gal(b1-4)GlcNAc(b1-2)Man(a1-3)[Neu5Ac(a2-3)Gal(b1-4)GlcNAc(b1-3)Gal(b1-4)GlcNAc(b1-2)Man(a1-6)]Man(b1-4)GlcNAc(b1-4)GlcNAc
# Method in brief: as §1
# [5] = tested on: Neu5Ac(a2-3)Gal(b1-4)GlcNAc(b1-3)Gal(b1-4)GlcNAc(b1-3)Gal(b1-4)GlcNAc(b1-2)Man(a1-3)[Neu5Ac(a2-3)Gal(b1-4)GlcNAc(b1-3)Gal(b1-4)GlcNAc(b1-3)Gal(b1-4)GlcNAc(b1-2)Man(a1-6)]GalNAc
# Method in brief: as §1
# [6] = tested on: Neu5Ac(a2-3)Gal(b1-4)GlcNAc(b1-3)Gal(b1-4)GlcNAc(b1-3)GalNAc
# Method in brief: as §1
# [7] = tested on: Neu5Ac(a2-3)Gal(b1-4)GlcNAc(b1-6)[Gal(b1-3)]GalNAc
# Method in brief: as §1
# [8] = tested on: Neu5Ac(a2-3)Gal(b1-4)[Fuc(a1-3)]GlcNAc(b1-3)Gal(b1-4)[Fuc(a1-3)]GlcNAc(b1-3)Gal(b1-4)[Fuc(a1-3)]GlcNAc
# Method in brief: as §1
# [9] = tested on: Neu5Ac(a2-3)Gal(b1-4)[Fuc(a1-3)]GlcNAc(b1-6)[Neu5Ac(a2-3)Gal(b1-3)]GalNAc
# Method in brief: as §1
# [10] = tested on: Neu5Ac(a2-3)Gal(b1-4)GlcNAc(b1-3)Gal
# Method in brief: as §1
# [11] = tested on: Neu5Ac(a2-3)Gal(b1-4)[Fuc(a1-3)]GlcNAc(b1-3)GalNAc
# Method in brief: as §1
# [12] = tested on: Neu5Ac(a2-3)Gal(b1-4)GlcNAc(b1-3)Gal(b1-4)GlcNAc(b1-3)Gal(b1-4)GlcNAc
# Method in brief: as §1
# [13] = tested on: Neu5Ac(a2-3)Gal(b1-4)GlcNAc(b1-3)GalNAc
# Method in brief: as §1
# [14] = tested on: Neu5Ac(a2-3)Gal(b1-4)Glc
# Method in brief: as §1
# [15] = tested on: Neu5Ac(a2-3)Gal(b1-4)[Fuc(a1-3)]GlcNAc
# Method in brief: as §1
# [16] = tested on: Neu5Ac(a2-3)Gal(b1-4)GlcNAc6S
# Method in brief: as §1
# [17] = tested on: Neu5Ac(a2-3)Gal(b1-4)GlcNAc
# Method in brief: as §1
# [18] = tested on: Neu5Ac(a2-3)Gal(b1-4)GlcNAc(b1-3)Gal(b1-4)[Fuc(a1-3)]GlcNAc
# Method in brief: as §1
# [19] = tested on: Neu5Ac(a2-3)Gal(b1-4)GlcNAc(b1-6)GalNAc
# Method in brief: as §1
# [20] = tested on: Neu5Ac(a2-3)Gal(b1-4)[Fuc(a1-3)]GlcNAc(b1-3)Gal(b1-4)GlcNAc
# Method in brief: as §1
substance,measurement,setting,value
"MIC3-MAR5 (Eimeria tenella), B6VCV4",glycan array binding signal (z-score),[1],0.92
same,glycan array binding signal (z-score),[2],2.08
AgI/IIC123-GFP (Streptococcus mutans),glycan array binding signal (z-score),[3],0.09
AgI/II Vhelical-GFP (Streptococcus mutans),glycan array binding signal (z-score),[4],1.8
same,glycan array binding signal (z-score),[5],-0.031
same,glycan array binding signal (z-score),[6],0.5
same,glycan array binding signal (z-score),[7],-0.273
same,glycan array binding signal (z-score),[8],-0.178
same,glycan array binding signal (z-score),[9],-0.178
"Wza (Escherichia coli), P0A930",glycan array binding signal (z-score),[10],2.81
same,glycan array binding signal (z-score),[11],1.12
"SiiE (Salmonella typhimurium), A0A0H3NVH0",glycan array binding signal (z-score),[12],-0.456
same,glycan array binding signal (z-score),[13],-1.98
same,glycan array binding signal (z-score),[14],2.39
same,glycan array binding signal (z-score),[15],0.224
"SpGH101 (Streptococcus pneumoniae), Q8DR60",glycan array binding signal (z-score),[10],-0.209
same,glycan array binding signal (z-score),[11],1.68
"BambL (Burhholderia ambifaria), Q0B4G1",glycan array binding signal (z-score),[12],-0.313
"MIC3-MAR1b (Eimeria tenella), B6VCV4",glycan array binding signal (z-score),[14],-0.453
same,glycan array binding signal (z-score),[15],-0.346
Epa22,glycan array binding signal (z-score),[16],0.274
same,glycan array binding signal (z-score),[17],0.352
same,glycan array binding signal (z-score),[9],0.118
Actinohivin (Actinomycete K97),glycan array binding signal (z-score),[14],0.053
same,glycan array binding signal (z-score),[9],-0.02
LcI (Legionella pneumophila),glycan array binding signal (z-score),[18],-0.717
same,glycan array binding signal (z-score),[19],3.79
same,glycan array binding signal (z-score),[16],-0.956
same,glycan array binding signal (z-score),[20],0.401
